From the supplement of paper PMC12024424
Where a name gives a salt, the structure may show the parent alone.

What follows are molecules tested on Staphylococcus aureus Sa2 (MRSA, cystic fibrosis isolate) (assay: growth reduction vs untreated control (OD550); higher = stronger antibacterial activity). Details: 0.1 mM; 24 h.
Method: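 Single-dose screen of the MedChem Express Drug Repurposing Library (0.1 mM, 1% DMSO) against planktonic MRSA S. aureus Sa2 (CF isolate) in TSB in 96-well plates, 37 °C aerobic, 24 h. Assays were run in triplicate and repeated twice.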

Structure (SMILES)	growth reduction
COc1cc([C@@H]2c3cc4c(cc3[C@@H](O[C@@H]3O[C@@H]5CO[C@@H](c6cccs6)O[C@H]5[C@H](O)[C@H]3O)[C@H]3COC(=O)[C@H]23)OCO4)cc(OC)c1O [Teniposide]	100%
Cc1cc(Nc2ncc(Cl)c(Nc3ccccc3S(=O)(=O)C(C)C)n2)c(OC(C)C)cc1C1CCNCC1 [Ceritinib dihydrochloride]	100%
Cc1nc(Nc2ccc(F)cc2)nc(N2CCc3ccccc3C2C)c1C (stereo not given) [Revaprazan (hydrochloride)]	93.4%
NC(N)=NC(=O)c1nc(Cl)c(N2CCCCCC2)nc1N [5-(N,N-Hexamethylene)-amiloride]	100%
CCCCCCCCCCCCCCCC[N+](C)(C)CCN(Cc1ccc(OC)cc1)c1ncccn1 [Thonzonium (bromide)]	100%
NCCCC[C@H](NC(=O)[C@@H](NC(=O)[C@H](Cc1c[nH]c2ccccc12)NC(=O)[C@H](CCCCN)NC(=O)[C@H](CCCCN)NC(=O)[C@H](Cc1c[nH]c2ccccc12)NC(=O)[C@H](Cc1c[nH]c2ccccc12)NC(=O)[C@H](CCCCN)NC(=O)[C@@H](N)CCCCN)C(c1ccccc1)c1ccccc1)C(N)=O	100%
CCCCCCCC/C=C/CCCCCCCC(=O)OC[C@H]1O[C@@H](n2ccc(N)nc2=O)C(F)(F)[C@@H]1O [Gemcitabine (elaidate)]	100%
Cn1cc(-c2ccncc2)c(-c2ccc(OCc3ccc4ccccc4n3)cc2)n1 [Mardepodect]	100%
C=CC(N)CCC(=O)O (stereo not given) [Vigabatrin (hydrochloride)]	100%
C/C=C(/C(=C/C)c1ccc(O)cc1)c1ccc(O)cc1 [Dienestrol]	99.7%
Clc1ccc(C(Cn2ccnc2)OCc2ccc(Sc3ccccc3)cc2)c(Cl)c1 (stereo not given) [Fenticonazole (Nitrate)]	100%
Nc1ccc2cc3ccc(N)cc3nc2c1 [Proflavine (hemisulfate)]	100%
CCN1CCN(Cc2ccc(-c3cc4c(N[C@H](C)c5ccccc5)ncnc4[nH]3)cc2)CC1	100%
Cc1cc([C@H](C)Nc2nccc(N3C(=O)OC[C@@H]3[C@@H](C)F)n2)ncc1-c1ccnc(C(F)(F)F)c1	100%
Oc1ccc2c(c1)CC[C@H](c1ccccc1)[C@@H]2c1ccc(OCCN2CCCC2)cc1 [Lasofoxifene (Tartrate)]	98.2%
O=C(O)c1ccc2c(c1)CCCC(c1ccc(Cl)cc1Cl)=C2c1ccc(O[C@H]2CCN(CCCF)C2)cc1	100%
Cc1cccc(/C=N/Nc2cc(N3CCOCC3)nc(OCCc3ccccn3)n2)c1 [Apilimod (mesylate)]	97.4%
c1cn2cc(-c3ccc4cn[nH]c4c3)nc(Nc3ccc(N4CCOCC4)cc3)c2n1 [Entospletinib]	100%
C=Cc1cc(O)cc2nc(-c3ccc(O)c(F)c3)oc12 [Prinaberel]	100%
Cc1ccc(-c2c(C(=O)CCl)n(CCCO)c3ncnc(N)c23)cc1	99.8%

Structure (SMILES)	growth reduction
CCCCN(CCCC)C(=O)CN1C[C@H](c2ccc3c(c2)OCO3)[C@@H](C(=O)O)[C@@H]1c1ccc(OC)cc1 [Atrasentan (hydrochloride)]	100%
CCCCCCNC(=O)n1cc(F)c(=O)[nH]c1=O [Carmofur]	100%
CC(C)(C)C#Cc1cc(N(C(=O)[C@H]2CC[C@H](C)CC2)[C@H]2CC[C@H](O)CC2)c(C(=O)O)s1 [Lomibuvir]	91.1%
COc1cc2c(Nc3ccc(Cl)c(Cl)c3F)ncnc2cc1OC[C@@H]1C[C@@H]2CN(C)C[C@@H]2C1 [Tesevatinib]	100%
O=C(NC1CCN(CCCCC2(C(=O)NCC(F)(F)F)c3ccccc3-c3ccccc32)CC1)c1ccccc1-c1ccc(C(F)(F)F)cc1 [Lomitapide]	100%
CC(=O)c1cc2c(o1)C(=O)c1ccccc1C2=O [Napabucasin]	100%
Cc1ccc(C(=O)Nc2ccc(CN3CCN(C)CC3)c(C(F)(F)F)c2)cc1C#Cc1cnc2[nH]ncc2c1	100%
CNCc1ccc(C)c(NC(=O)c2ccc(Nc3nc(-c4ccccc4)c4ccccc4n3)cc2)c1	100%
CC(C)(C)CC(C)(C)c1ccc(OCCOCC[N+](C)(C)Cc2ccccc2)cc1 [Benzethonium chloride]	100%
OCCN1CCN(CC/C=C2/c3ccccc3Sc3ccc(Cl)cc32)CC1 [Zuclopenthixol]	100%
CCCCCCCCCCCCN1CCCCCC1=O [Laurocapram]	100%
N#CC(c1ccc(Cl)cc1)c1c(Cl)cc(-n2ncc(=O)[nH]c2=O)cc1Cl (stereo not given) [Diclazuril]	100%
COc1cc(NCc2ccc3nc(N)nc(N)c3c2C)cc(OC)c1OC [Trimetrexate]	90.4%
Cc1nc(C(=O)NCC(=O)O)c(O)c2ccc(Oc3ccccc3)cc12 [Roxadustat]	99.9%
CC/C(=C(/c1ccc(/C=C/C(=O)O)cc1)c1ccc2[nH]ncc2c1)c1ccc(F)cc1Cl [Brilanestrant]	96.6%
C=C[C@@H]1C[C@]1(NC(=O)[C@@H]1C[C@@H](Oc2ncc(OC)c3ccc(Cl)cc23)CN1C(=O)[C@@H](NC(=O)OC(C)(C)C)C(C)(C)C)C(=O)NS(=O)(=O)C1CC1 [Asunaprevir]	100%
CCCCCCCCCCCC[N+](C)(C)CCOc1ccccc1 [Domiphen (bromide)]	100%
COc1cccc(OC)c1-c1cc(C(=O)NC2(C(=O)O)C3CC4CC(C3)CC2C4)nn1-c1ccnc2cc(Cl)ccc12 (stereo not given) [Meclinertant]	100%
COc1cc(NC(C)CCCN)c2ncccc2c1 (stereo not given) [Primaquine (Diphosphate)]	91.2%
CNC(=O)c1cc(Oc2ccc(NC(=O)Nc3ccc(Cl)c(C(F)(F)F)c3)c(F)c2)ccn1 [Regorafenib (Hydrochloride)]	100%
